This is an account of results in PubChem BioAssay.

Experiment [1] can be described thus: modulation of C. elegans fzo-1 (AID 1259413; call rule not given here;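 note: fzo-1 mutant C. elegans worms in liquid wells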). The following applies: C. elegans fzo-1 modulator screen, mean read-out; stronger effect = higher value.
A further experiment has as its system F380Y. Nature of the experiment: BK channel mutant inhibitors and activators – cell-based, U2OS BacMam, thallium flux, beta subunits, selectivity assay, profiling panel (AID 1259406).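 Note: initial slope of Thallos dye fluorescence rise after thallium is added; log ratio against the mean of 0.3% DMSO vehicle wells on the same plate.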 The following applies: U2OS BacMam BK variants, at 30 µM.
A further experiment concerns F380Y/beta2Delta. Described as above. The following applies: U2OS BacMam BK variants, at 30 µM.
The target of experiment [2] is Calcium-activated potassium channel subunit alpha-1 (Homo sapiens) + Leucine-rich repeat-containing protein 26 (Homo sapiens) (UniProt Q12791+Q2I0M4). The description is as above. The following applies: U2OS BacMam BK variants, F380Y/Slo1WT/gamma1, at 30 µM.
The test system of the next experiment is R275C. Described as above. The following applies: U2OS BacMam BK variants, at 30 µM.
In the next experiment the test system is R275C/beta1. Described as above. The following applies: U2OS BacMam BK variants, at 30 µM.
A further experiment concerns R275C/beta2Delta. The experiment is described as above. The following applies: U2OS BacMam BK variants, at 30 µM.
The test system of another experiment is R275C/Slo1WT/beta2. The experiment is described as above. The following applies: U2OS BacMam BK variants, at 30 µM.
A short description of experiment [3]: compounds altering circadian rhythm period length – cell-based, LOPAC library, luminescence reporter (AID 2774; call rule not given here;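 note: values are relative to mean of DMSO wells on each plate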). The following applies: circadian reporter cells, at 7 µM, actives lie on both sides.
Experiment [4] has as its system Hepatitis C virus NS3 helicase. Nature of the experiment: blockers of NS3h binding to ssDNA – biochemical, fluorescence polarization, LOPAC1280 library, primary screen (AID 687035; in the data active = inhibition above about 37%). The following applies: Purified HCV NS3 helicase, Cy5-dT15 ssDNA binding fluorescence polarization; stronger effect = higher value; concentration not given here. For orientation: In fluorescence polarisation assays a small probe gives low polarisation when free and higher when bound to something large.

Experiment [5] in a line: compounds altering Cy5-DNA-NS3h complex signal – biochemical, LOPAC1280, artefact control for HCV NS3 helicase inhibitor project (AID 687037; call rule not given here). The following applies: Cy5-DNA-NS3h complex fluorescence interference counterscreen.
Experiment [6] has as its system Aerobactin synthetase IucA (Klebsiella pneumoniae, hypervirulent). Nature of the experiment: biochemical IucA inhibition screen of LOPAC library by absorbance (AID 1346212; call rule not given here;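 note: 100% = no compound wells and 0% = no enzyme wells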). The following applies: IucA enzyme assay, absorbance (OD) readout; stronger effect = lower value;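 tested at 8 µM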.
A short description of experiment [7]: blockers of cellular phospholipid synthesis – cell-based, LOPAC library, screen 4, primary screen (AID 1347384; call rule not given here). The following applies: animal cells, phospholipid biosynthesis inhibition screen; at 10 µM.
Experiment [8] is described as follows: blockers of polyQ-driven CASP3 activation – cell-based (AID 1583). The following applies: polyglutamine-induced caspase-3 activation, cell assay; stronger effect = higher value;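 tested at 10 µM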.
Experiment [9] can be described thus: restoration of touch response, mutant HTT neurons – whole organism, C. elegans mechanosensory neurons, N-terminal huntingtin (AID 1599). The following applies: C. elegans polyQ-huntingtin mechanosensory neurons, stronger effect = higher value.
The nature of experiment [10]: glutamate transport activators, MN-1 cells, MN-1 cell line (AID 1612).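 Note: tested at 1 µM final; 0% = mean of DMSO vehicle wells on each plate; positive means more glutamate uptake than control and negative means less.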 The following applies: MN-1 motor neuron cells, stronger effect = higher value.
Experiment [11] can be described thus: GFP-Q80 aggregate reduction, neuronal-like cells, cell-based, NGF-treated PC12, GFPQ80 (AID 1614).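 Note: lower means fewer inclusions and 0 means no inclusions at all.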 The following applies: PC12 NGF-treated GFP-polyQ80 inclusion reduction.
The nature of experiment [12]: 75Q-TubH aggregate inhibition, S. cerevisiae, yeast (AID 1616). The following applies: S. cerevisiae 75Q-TubH polyglutamine aggregation suppression; stronger effect = higher value.
Experiment [13] is described as follows: compounds altering viability of human ES cells (AID 493140; call rule not given here;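 note: cells exposed to compounds for four days before counting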). The following applies: human embryonic stem cell survival screen; stronger effect = higher value.

Molecules are shown by their SMILES. Where “and” joins values, the source holds several entries; their conditions need not be identical. Equal entries are not always repeated. For part of these data: Potency and affinity values are given separately. Calls of active or inactive are those of the source.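 Rule for the calls, unless noted: active = thallium flux through the channel raised or lowered by more than 3 SD from vehicle-only wells, actives on both sides; inactive = the rest.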

Chain of Calcium-activated potassium channel subunit alpha-1 (Homo sapiens) + Leucine-rich repeat-containing protein 26 (Homo sapiens) (Q2I0M4 whole entry, looked up, one chain of several): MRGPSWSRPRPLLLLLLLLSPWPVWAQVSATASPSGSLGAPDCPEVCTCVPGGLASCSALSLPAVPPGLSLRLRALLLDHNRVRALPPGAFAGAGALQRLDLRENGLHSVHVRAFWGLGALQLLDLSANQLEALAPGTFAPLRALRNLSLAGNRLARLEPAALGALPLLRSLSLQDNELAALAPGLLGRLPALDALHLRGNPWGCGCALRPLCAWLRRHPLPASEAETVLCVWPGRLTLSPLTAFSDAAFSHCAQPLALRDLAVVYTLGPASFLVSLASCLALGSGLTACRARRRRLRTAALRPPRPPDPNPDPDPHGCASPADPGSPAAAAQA

Turning to `c1ccc2c(c1)Nc1ccccc1S2`, in experiment [1], the mean signal is 265 (inactive). The log fold change Tl+ flux with F380Y is -0.0351 (inactive); in the experiment on F380Y/beta2Delta, 0.033 (inactive); in experiment [2], -0.0274 (inactive); in the experiment on R275C it was -0.041 (inactive); in the experiment on R275C/beta1, 0.0203 (inactive); in the experiment on R275C/beta2Delta, -0.0792 (inactive). Also, the log fold change Tl+ flux with R275C/Slo1WT/beta2 was 0.00584 (inactive).
In the case of `NN=C(N)N`, the period change in experiment [3] was -0.015 hour (inactive) and -0.1 hour (inactive). For the same compound, the inhibition (as a rule, the relative decrease from the control value, in per cent) in experiment [4] was -1% (inactive) and -5% (inactive). In addition, in [5], the fluorescence ratio (interference) was 1 (inactive) and 0.9 (inactive). Moreover, the remaining activity – broadly, the signal under treatment as a percentage of the control signal – in [6] is 111% (inactive) and 119% (inactive). The compound was classed as inactive in experiment [7].
Turning to `CCCC(C)C1(CC)C(=O)N=C(S)NC1=O` (stereo not drawn), the inhibition in experiment [8] worked out at 15.2%. Moreover, the rescue above control in experiment [9] is -8.64. In addition, the glutamate uptake change in [10] stood at 15.5%. The inclusion score in [11] worked out at 2. This compound also displayed an aggregation suppression score in [12] of 0.929.
Consider `Oc1cc(Cl)ccc1Oc1ccc(Cl)cc1Cl`, for which, in experiment [1], the mean signal was 192 (inactive). In addition, the log fold change Tl+ flux in the experiment with F380Y was -0.452 (active); in the experiment with F380Y/beta2Delta, -0.343 (active); in experiment [2] it was -0.0387 (inactive); with R275C it was -0.105 (active); in the experiment with R275C/beta1, -0.254 (active); in the experiment on R275C/beta2Delta, -0.148 (active). Besides, in the experiment on R275C/Slo1WT/beta2, the log fold change Tl+ flux is -0.125 (active).
Regarding `CCOC(=O)c1cncn1C(C)c1ccccc1` (stereo not drawn), in experiment [13], the survival is 6.08 (inactive). In addition, the log fold change Tl+ flux with F380Y is -0.00492 (inactive); in the experiment on F380Y/beta2Delta, 0.0219 (inactive); in experiment [2], -0.00742 (inactive); with R275C, -0.00746 (inactive); in the experiment with R275C/beta1 it was 0.0125 (inactive); in the experiment with R275C/beta2Delta, 0.0301 (inactive). The log fold change Tl+ flux in the experiment with R275C/Slo1WT/beta2 is -0.0322 (inactive).
Turning to `CNCC(O)c1ccc(O)cc1` (stereo not drawn), the period change in [3] is -0.045 h (inactive). The survival in experiment [13] was 2.92 (inactive). In addition, the inhibition in experiment [4] is -2% (inactive). For the same compound, the fluorescence ratio (interference) in [5] was 1 (inactive). In addition, in [1], the mean signal was 258 (inactive). Further, in experiment [7], the compound was classed as inactive. For the same compound, the log fold change Tl+ flux in the experiment on F380Y is -0.0218 (inactive); with F380Y/beta2Delta it was 0.0172 (inactive); in [2] it was 0.0291 (inactive); in the experiment on R275C, -0.0246 (inactive); in the experiment with R275C/beta1, 0.022 (inactive); with R275C/beta2Delta it was 0.0197 (inactive). The log fold change Tl+ flux with R275C/Slo1WT/beta2 was 0.0309 (inactive).
Turning to `CC1(C)C(C=C(Cl)Cl)C1C(=O)OC(C#N)c1cccc(Oc2ccccc2)c1` (stereo not drawn), the survival in [13] is 64.8 (inactive).
Consider `CCC(COC(=O)c1cc(OC)c(OC)c(OC)c1)(c1ccccc1)N(C)C` (stereo not drawn), for which, in experiment [1], the mean signal is 257 (inactive). In addition, the log fold change Tl+ flux was -0.284 (active) in the experiment with F380Y; -0.21 (active) in the experiment with F380Y/beta2Delta; -0.141 (active) in [2]; -0.249 (active) in the experiment on R275C; -0.324 (active) with R275C/beta1; -0.495 (active) in the experiment on R275C/beta2Delta. For the same compound, the log fold change Tl+ flux in the experiment with R275C/Slo1WT/beta2 is -0.104 (active).
For the compound `COc1cc(N)c(Cl)cc1C(=O)NC1CN2CCC1CC2` (stereo not drawn), the mean signal in experiment [1] was 253 (inactive).
Take `CN[C@@H](C)[C@H](O)c1ccccc1`: the period change in experiment [3] was -0.07 h (inactive).
Take `NC1=NC(=O)C(c2ccccc2)O1` (stereo not drawn): the mean signal in experiment [1] was 245 (inactive). Further, the log fold change Tl+ flux in the experiment with F380Y was -0.012 (inactive); with F380Y/beta2Delta, -0.0196 (inactive); in experiment [2], -0.0447 (inactive); with R275C it was 0.00173 (inactive); in the experiment on R275C/beta1, 0.00542 (inactive); with R275C/beta2Delta it was -0.00885 (inactive). Also, the log fold change Tl+ flux with R275C/Slo1WT/beta2 is 0.0857 (active).
For the compound `CN[C@@H]1C[C@@H](c2ccc(Cl)c(Cl)c2)c2ccccc21`, the period change in [3] was 0.04 h (inactive). Further, the inhibition in experiment [4] was -2% (inactive). For the same compound, the fluorescence ratio (interference) in experiment [5] was 0.9 (inactive). The mean signal in experiment [1] was 207 (inactive). Further, in experiment [6], the remaining activity is 107% (inactive). In addition, the result in experiment [7] was inactive. Moreover, the log fold change Tl+ flux is 0.0202 (inactive) in the experiment with F380Y; 0.44 (active) in the experiment on F380Y/beta2Delta; 0.0738 (inactive) in experiment [2]; -0.12 (active) in the experiment on R275C; 0.445 (active) in the experiment with R275C/beta1; 0.134 (active) in the experiment on R275C/beta2Delta.
